Source: PubChem BioAssay (EPA / NIEHS)
The source made the active and inactive calls. The calls were made as follows: active = hit-call score of the fitted dose curve at least 0.9, where 1 is the maximum; inactive = score below 0.9.

What was measured:
[1] = APR_HepG2_NuclearSize_72hr: Apredica 72-hour HepG2 Assay for Nuclear Size (AID 2282925); conditions: high-content imaging, actives raise or lower the signal
Method in brief: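 Compounds (0.39–200 uM, final DMSO 0.5%) were applied to HepG2 for 72 hr. Cells were then formaldehyde-fixed, permeabilized and labelled with Hoechst 33342. Nuclear diameter was quantified from six images per well.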

[2] = ATG_CRE_CIS: Attagene CIS-FACTORIAL HepG2 Assay for human cAMP Responsive Element (CRE) binding protein 3 (AID 2282926); conditions: HepG2 CRE cis-reporter, Attagene multiplexed mRNA; actives raise or lower the signal
Method in brief: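 Assay format: transient reporter transfection of HepG2, 24 h treatment, total RNA isolation with DNase I step. Reporter abundance read by fluorescence after PCR and capillary separation; DMSO-normalised gain or loss fitting.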

[3] = target: CCAAT/enhancer-binding protein beta (Homo sapiens) (UniProt P17676); experiment: ATG_C_EBP_CIS: Attagene CIS-FACTORIAL HepG2 Assay for human CCAAT/Enhancer Binding Protein (C/EBP) beta (AID 2282927); conditions: HepG2 Attagene cis-factorial transcription factor reporter; actives raise or lower the signal
Method in brief: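 RT-PCR/capillary electrophoresis fluorescence of reporter mRNA, 24 h post-dose, in HepG2 cells carrying transfected cis-promoter reporter units. Bidirectional curve fitting against DMSO baseline captures gain or loss of signal.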

[4] = ATG_CMV_CIS: Attagene CIS-FACTORIAL HepG2 Assay for human CMV (Internal Marker) (AID 2282928); conditions: HepG2 CMV promoter reporter, transcription factor profiling; actives raise or lower the signal;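 also: endpoint acts as a background internal control marker rather than a target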
Method in brief: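 24 h chemical treatment, HepG2 with transient multi-reporter transfection; RNA → oligo(dT) RT → PCR → 6-FAM extension → HpaI digest → CE fluorescence. Bidirectional fit, DMSO negative control.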

[5] = ATG_DR4_LXR_CIS: Attagene CIS-FACTORIAL HepG2 Assay for human Liver X Receptor (LXR), DR4 submotif (AID 2282929); conditions: HepG2 Attagene DR4 cis-reporter, mRNA transcription; actives raise or lower the signal
Method in brief: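 DR4 cis-reporter in HepG2, 24 h exposure. Detection: RT-PCR, 6-FAM labelling, CE fragment analysis. Endpoint fitted bidirectionally, DMSO = baseline.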

[6] = target: Aryl hydrocarbon receptor (Homo sapiens) (UniProt P35869); experiment: ATG_Ahr_CIS: Attagene CIS-FACTORIAL HepG2 Assay for human Aryl Hydrocarbon Receptor (Ahr) (AID 2282930); conditions: HepG2 AhR cis-factorial reporter transcription; actives raise or lower the signal
Method in brief: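 HepG2 cells transiently transfected with cis-element-driven multiplexed reporter transcription units; endogenous transcription factor activity measured as reporter mRNA 24 h after dosing. RT-PCR, 6-FAM labelling, HpaI digestion, capillary electrophoresis; bidirectional fitting versus DMSO baseline.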

[7] = ATG_AP_1_CIS: Attagene CIS-FACTORIAL HepG2 Assay for human Activator Protein 1 (AP-1) (AID 2282931); conditions: HepG2 Attagene cis-factorial AP-1 reporter mRNA; actives raise or lower the signal
Method in brief: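 Cis-regulated reporter units transiently expressed in HepG2 report endogenous transcription-factor activity. Signal: reporter mRNA at 24 h, via RT-PCR and fluorescent capillary electrophoresis. Endpoint derived by bidirectional fitting, DMSO as negative control.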

[8] = ATG_AP_2_CIS: Attagene CIS-FACTORIAL HepG2 Assay for human Activator Protein 2 (AP-2) (AID 2282932); conditions: HepG2 AP-2 cis-reporter, Attagene transcription factor profiling; actives raise or lower the signal
Method in brief: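 Assay in transfected HepG2 with promoter-regulated reporters, 24 h incubation after dosing. Signal is reporter mRNA fluorescence (RT-PCR, capillary electrophoresis), analysed for both increases and decreases relative to DMSO controls.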

[9] = ATG_BRE_CIS: Attagene CIS-FACTORIAL HepG2 Assay for human Bone Morphogenetic Protein (BMP) Response Element (BRE) (AID 2282933); conditions: HepG2 BMP response element reporter, Attagene transcription factor profiling; actives raise or lower the signal
Method in brief: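 Transient MRTU transfection of human HepG2 liver cells; 24 h compound treatment; total RNA isolated, reverse-transcribed, PCR-amplified, 6-FAM labelled, HpaI-cut, capillary electrophoresis. DMSO = negative control/baseline, bidirectional fit.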

[10] = target: Retinoic acid receptor alpha (Homo sapiens) (UniProt P10276); experiment: ATG_DR5_RAR_CIS: Attagene CIS-FACTORIAL HepG2 Assay for human Retinoic Acid Receptor Alpha (RARE), DR5 submotif (AID 2282934); conditions: HepG2 Attagene cis-factorial RARE DR5 reporter, mRNA; actives raise or lower the signal
Method in brief: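 HepG2 cells transiently transfected with multiplexed reporter units under cis (DR5 RARE) promoters, so endogenous transcription factor activity is measured. After 24 h compound exposure, reporter mRNA is quantified by RT-PCR with fluorescent labelling and capillary electrophoresis; bidirectional fitting versus DMSO.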

[11] = target: Transcription factor E2F1 (Homo sapiens) (UniProt Q01094); experiment: ATG_E2F_CIS: Attagene CIS-FACTORIAL HepG2 Assay for human E2F Transcription Factor 1 (AID 2282935); conditions: HepG2 Attagene cis-reporter, E2F reporter RNA transcripts; actives raise or lower the signal
Method in brief: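 In this cis-factorial format, endogenous factor activity drives transfected reporters in HepG2; transcripts collected at 24 h are quantified by fluorescence after RT-PCR and capillary separation.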

[12] = ATG_E_Box_CIS: Attagene CIS-FACTORIAL HepG2 Assay for human Enhancer Box (E-box) (AID 2282936); conditions: HepG2 E-box cis-reporter transcription, actives raise or lower the signal
Method in brief: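 Measured 24 h post-dosing in HepG2 cells transfected with multiple cis-regulated reporter units, signal being reporter mRNA induction detected by fluorescent RT-PCR with capillary electrophoresis; gain or loss fitted against DMSO.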

[13] = ATG_M_61_CIS: Attagene CIS-FACTORIAL HepG2 Assay for M61 Transcription Factor (Internal Marker) (AID 2282937); conditions: HepG2 Attagene CIS-FACTORIAL M61 internal marker reporter; actives raise or lower the signal
Method in brief: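 Background-control endpoint: HepG2 cells with cis-regulated reporter constructs, 24 h exposure, reporter mRNA detected via fluorescent primer extension and capillary electrophoresis; values from bidirectional fitting with DMSO baseline.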

[14] = ATG_EGR_CIS: Attagene CIS-FACTORIAL HepG2 Assay for human Early Growth Response 1 (EGR1) (AID 2282938); conditions: HepG2 Attagene CIS-FACTORIAL EGR reporter mRNA; actives raise or lower the signal
Method in brief: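 Endpoint derived by bidirectional fitting versus DMSO vehicle. Method: cis-promoter reporter units transfected into HepG2, 24 h dosing, RNA isolation, RT-PCR with 6-FAM primer extension and HpaI digestion, then capillary electrophoresis fluorescence detection.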

[15] = ATG_M_19_CIS: Attagene CIS-FACTORIAL HepG2 Assay for M19 Transcription Factor (Internal Marker) (AID 2282939); conditions: HepG2 Attagene CIS-FACTORIAL M19 internal marker reporter; actives raise or lower the signal
Method in brief: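 Transfect HepG2 with MRTU reporter library → dose chemical, 24 h → isolate total RNA, reverse-transcribe with oligo(dT) → PCR, 6-FAM label, HpaI cut (2 h, 37 C) → capillary electrophoresis. Bidirectional fit vs DMSO.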

[16] = ATG_ERE_CIS: Attagene CIS-FACTORIAL HepG2 Assay for Estrogen Response Element (ERE) (AID 2282940); conditions: HepG2 ERE cis-reporter, Attagene RNA transcript; actives raise or lower the signal
Method in brief: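 Transient MRTU transfection of human HepG2; cis-element promoters; 24 h dosing; total RNA → RT (oligo dT) → PCR → 6-FAM primer extension → HpaI digest → CE fluorescence. Bidirectional fit, DMSO baseline.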

[17] = ATG_Ets_CIS: Attagene CIS-FACTORIAL HepG2 Assay for human Erythroblast Transformation Specific (ETS) (AID 2282941); conditions: HepG2 ETS cis-reporter transcription, actives raise or lower the signal
Method in brief: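 Cis-regulated reporter mRNA induction in HepG2 (transient transfection), 24 h exposure, RT-PCR plus capillary electrophoresis detection; DMSO serves as negative control and baseline.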

[18] = target: Hepatocyte nuclear factor 3-beta (Homo sapiens) (UniProt Q9Y261); experiment: ATG_FoxA2_CIS: Attagene CIS-FACTORIAL HepG2 Assay for human Forkhead box A2 (FOXA2) (AID 2282942); conditions: HepG2 cis-reporter transcription factor activity, 24 h; actives raise or lower the signal
Method in brief: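 Measured: reporter mRNA induction or loss in HepG2 transiently carrying multiple cis-regulated reporter units, 24 h after dosing. Quantified by RT-PCR plus capillary electrophoresis, normalised to DMSO.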

[19] = ATG_FoxO_CIS: Attagene CIS-FACTORIAL HepG2 Assay for human Forkhead box O (FoxO) (AID 2282943); conditions: HepG2 Attagene cis-reporter, FoxO element, mRNA; actives raise or lower the signal
Method in brief: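 HepG2 cells transiently transfected with cis-promoter-driven multiple reporter transcription units; 24 h after chemical dosing, reporter mRNA quantified by RT-PCR, fluorescent primer extension, HpaI digestion and capillary electrophoresis. Bidirectional fitting versus DMSO baseline.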

[20] = ATG_GATA_CIS: Attagene CIS-FACTORIAL HepG2 Assay for human GATA Binding Protein (AID 2282944); conditions: HepG2 GATA cis-element reporter, Attagene multiplex mRNA; actives raise or lower the signal
Method in brief: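 Transient MRTU transfection, HepG2, 24 h compound exposure. Total RNA → oligo(dT) RT → PCR → 6-FAM primer extension → HpaI cut → CE. Bidirectional fit vs DMSO.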

Measured: AC50

Chain of Aryl hydrocarbon receptor (Homo sapiens) (P35869 whole entry, looked up): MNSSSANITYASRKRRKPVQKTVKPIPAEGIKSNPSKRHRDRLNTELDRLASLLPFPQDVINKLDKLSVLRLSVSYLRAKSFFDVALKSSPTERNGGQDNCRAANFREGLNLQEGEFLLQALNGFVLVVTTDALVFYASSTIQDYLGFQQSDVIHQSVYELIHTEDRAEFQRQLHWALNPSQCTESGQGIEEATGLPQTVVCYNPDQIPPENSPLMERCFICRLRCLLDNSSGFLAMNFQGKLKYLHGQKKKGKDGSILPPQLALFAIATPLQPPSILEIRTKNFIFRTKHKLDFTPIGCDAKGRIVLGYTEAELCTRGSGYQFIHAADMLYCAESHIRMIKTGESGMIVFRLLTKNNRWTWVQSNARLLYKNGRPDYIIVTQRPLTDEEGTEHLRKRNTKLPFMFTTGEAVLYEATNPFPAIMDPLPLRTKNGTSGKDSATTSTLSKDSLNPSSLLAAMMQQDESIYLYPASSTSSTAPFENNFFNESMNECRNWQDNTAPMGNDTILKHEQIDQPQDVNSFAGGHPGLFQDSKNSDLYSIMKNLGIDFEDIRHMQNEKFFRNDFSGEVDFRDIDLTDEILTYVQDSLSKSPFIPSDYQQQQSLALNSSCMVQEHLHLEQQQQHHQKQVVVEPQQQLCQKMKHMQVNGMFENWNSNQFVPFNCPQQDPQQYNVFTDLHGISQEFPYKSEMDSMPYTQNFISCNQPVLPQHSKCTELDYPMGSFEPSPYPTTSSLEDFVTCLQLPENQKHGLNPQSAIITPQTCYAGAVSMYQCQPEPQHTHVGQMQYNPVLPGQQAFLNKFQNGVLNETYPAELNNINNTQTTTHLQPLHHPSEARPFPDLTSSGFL
Chain of Retinoic acid receptor alpha (Homo sapiens) (P10276 whole entry, looked up): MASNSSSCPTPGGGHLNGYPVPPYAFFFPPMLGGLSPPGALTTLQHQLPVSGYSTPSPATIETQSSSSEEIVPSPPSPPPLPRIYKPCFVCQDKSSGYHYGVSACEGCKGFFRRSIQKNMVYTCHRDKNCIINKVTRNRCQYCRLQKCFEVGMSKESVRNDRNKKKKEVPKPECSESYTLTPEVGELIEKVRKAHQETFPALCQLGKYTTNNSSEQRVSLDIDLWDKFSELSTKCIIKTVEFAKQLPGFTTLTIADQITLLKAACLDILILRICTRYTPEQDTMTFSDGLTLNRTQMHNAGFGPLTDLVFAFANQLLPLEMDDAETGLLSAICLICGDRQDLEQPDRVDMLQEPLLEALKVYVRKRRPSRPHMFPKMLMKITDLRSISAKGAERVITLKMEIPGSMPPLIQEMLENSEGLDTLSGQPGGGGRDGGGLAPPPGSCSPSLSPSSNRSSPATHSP
Chain of Hepatocyte nuclear factor 3-beta (Homo sapiens) (Q9Y261 whole entry, looked up): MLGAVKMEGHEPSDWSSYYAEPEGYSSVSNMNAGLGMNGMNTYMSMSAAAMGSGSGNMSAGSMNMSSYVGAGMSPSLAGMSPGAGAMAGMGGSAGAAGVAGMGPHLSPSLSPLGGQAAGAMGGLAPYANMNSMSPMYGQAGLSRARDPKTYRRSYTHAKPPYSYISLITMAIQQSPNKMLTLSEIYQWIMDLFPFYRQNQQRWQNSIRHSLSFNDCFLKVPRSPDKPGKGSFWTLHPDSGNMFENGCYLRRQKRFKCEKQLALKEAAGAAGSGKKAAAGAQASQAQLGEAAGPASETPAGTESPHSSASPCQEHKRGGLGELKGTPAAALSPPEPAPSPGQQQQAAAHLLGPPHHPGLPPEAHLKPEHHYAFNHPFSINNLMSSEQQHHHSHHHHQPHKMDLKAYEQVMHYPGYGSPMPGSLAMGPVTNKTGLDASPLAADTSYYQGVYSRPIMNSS
Chain of CCAAT/enhancer-binding protein beta (Homo sapiens) (P17676 whole entry, looked up): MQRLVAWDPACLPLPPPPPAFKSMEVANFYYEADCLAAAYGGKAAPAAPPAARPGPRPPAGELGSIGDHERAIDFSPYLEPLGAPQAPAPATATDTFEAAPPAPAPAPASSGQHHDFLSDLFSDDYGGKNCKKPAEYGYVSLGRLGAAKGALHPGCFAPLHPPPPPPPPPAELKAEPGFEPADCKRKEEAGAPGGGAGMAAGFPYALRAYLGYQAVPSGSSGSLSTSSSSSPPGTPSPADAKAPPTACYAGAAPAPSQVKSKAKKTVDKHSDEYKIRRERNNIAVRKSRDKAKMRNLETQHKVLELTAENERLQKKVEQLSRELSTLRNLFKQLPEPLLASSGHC
Chain of Transcription factor E2F1 (Homo sapiens) (Q01094 whole entry, looked up): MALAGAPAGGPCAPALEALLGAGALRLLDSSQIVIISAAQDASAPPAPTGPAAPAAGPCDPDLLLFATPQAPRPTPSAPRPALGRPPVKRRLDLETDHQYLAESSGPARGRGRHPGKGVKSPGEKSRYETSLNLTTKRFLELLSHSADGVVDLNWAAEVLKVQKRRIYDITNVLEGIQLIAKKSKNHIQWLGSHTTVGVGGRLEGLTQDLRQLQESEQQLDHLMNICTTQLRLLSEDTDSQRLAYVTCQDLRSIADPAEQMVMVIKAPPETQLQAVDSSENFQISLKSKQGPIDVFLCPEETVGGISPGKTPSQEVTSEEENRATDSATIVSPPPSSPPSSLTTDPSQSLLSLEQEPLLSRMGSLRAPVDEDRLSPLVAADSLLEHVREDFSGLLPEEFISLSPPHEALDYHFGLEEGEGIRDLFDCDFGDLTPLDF

CC1(C)NC(=O)NC1=O
active: [16] 26.3 µM
inactive: all other assays above

COc1ccc(C)cc1N
active: [6] 100 µM
inactive: all other assays above

COC(=O)c1ccc(O)cc1
active: [16] 67.4 µM
inactive: all other assays above

CC1(C)CC(N=C=O)CC(C)(CN=C=O)C1 (centres undefined)
inactive: all assays above

CCCCCCCCCCC
inactive: all assays above

O=C(N[C@@H](Cc1ccccc1)[C@@H](O)C(=O)N1C[C@@H](O)[C@@H](O)C1)c1cc2cc(Cl)ccc2[nH]1
active: [5] 60.5 µM | [7] 159 µM | [8] 155 µM | [12] 165 µM
inactive: all other assays above

Clc1cc(Cl)c(Cl)cc1Cl
inactive: all assays above

O=C(OCCCCCOC(=O)c1ccccc1)c1ccccc1
inactive: all assays above

FC(F)(F)C(F)(F)C(F)(F)C(F)(F)C(F)(F)C(F)(F)CCI
active: [6] 32.1 µM
inactive: all other assays above

Nc1ccc2c(c1)C(=O)c1ccccc1C2=O
active: [16] 7.14 µM
not listed: [15]
inactive: all other assays above

Oc1ccc2c(c1)OC[C@@H](N1CCC(O)(c3ccc(F)cc3)CC1)[C@H]2O
active: [6] 50 µM | [9] 62.1 µM | [14] 50 µM
inactive: all other assays above

CCCCCCOCCO
inactive: all assays above

Cc1oc(-c2ccccc2)nc1CCOc1cccc2c1ccn2CCC(=O)O
active: [4] 19.8 µM | [5] 19.8 µM | [16] 0.066 µM | [18] 1.86 µM
inactive: all other assays above
